Laboratory results from ChEMBL document CHEMBL3988442, “University of Dundee, Small-Polar-MMV Screening Library” (2021).
The whole screen tested about 69,000 compounds, of which about 10 (0.01%) showed an effect of 50% or more. For the sample, strong results were picked, then their nearest neighbours and some compounds at random.

What follows are molecules tested against ClpP1P2 (Mycobacterium tuberculosis (strain ATCC 25618 / H37Rv)) (UniProt P9WPC5+P9WPC3) (assay: in vitro assay to detect presence of AMC directly proportional to the activity of ClpP1P2. GHDDI collaboration.). Conditions: 50 µM.
Assay type: functional
Set-up: scale not given: direction of the effect not stated beside the values
In the case of CCC1=N[C@@]2(CC[C@@H]3CN(S(=O)(=O)CC)C[C@@H]32)C(=O)N1CC, the Percent Effect is reported as -9.65%.
Molecule CN(Cc1ccco1)[C@@H]1CN(Cc2cccnc2)C[C@@H]2CCCO[C@@H]21 has a Percent Effect of 6.33%.
Molecule Cc1noc([C@]23COC[C@H]2CN(Cc2cc(C)on2)C3)n1 has a Percent Effect of 14.7%.
In the case of CCc1ccc(CN2C[C@@H]3COC[C@H](NS(C)(=O)=O)[C@@H]3C2)o1, the Percent Effect is reported as -9.73%.
O=C(CCN1C[C@H]2CC[C@@H]1CN(c1ncccn1)C2)NCc1ccco1 gave a Percent Effect of -5.46%.
Cc1nc(NCC2CC2)nc2c1COCC21CCN(C(=O)NC(C)C)C1 (centres undefined) was tested, and the Percent Effect was 6.34%.
With CN(C)C[C@H]1OC[C@@H]2CCN(S(=O)(=O)c3cccs3)C[C@@H]21 the Percent Effect was -1.92%.
In the case of O=C(c1ccoc1)N1CCO[C@@H]2CNC[C@@H]21, the Percent Effect is reported as -6.03%.
For CCN(Cc1nc2c(cnn2C)c(=O)[nH]1)Cc1ccco1, the Percent Effect was 7.15%.
Molecule COc1ccc(CC(=O)N2C[C@H]3CN(Cc4ccccn4)C[C@H]3C2)cc1 has a Percent Effect of -3.43%.
In the case of CCN(Cc1ccccc1)Cc1nc2c(cnn2C)c(=O)[nH]1, the Percent Effect is reported as -16.6%.
With CCN1C[C@H]2CCN(Cc3ccncc3)C(=O)[C@@H]2C1 the Percent Effect was -1.34%.
C[C@@H]1C(=O)NC[C@H]2CN(CCc3ccccc3)C[C@H]21 showed a Percent Effect of 11.1%.
In the case of CC1=CC[C@@H]2CN(C(=O)c3ccc(-c4nc[nH]n4)cc3)C[C@@H]2C1, the Percent Effect is reported as -12.9%.
Work on CCS(=O)(=O)N1CCC[C@]2(C(=O)N(C)C)CN(c3ncccn3)C[C@@H]2C1 yielded a Percent Effect of 5.41%.
For NS(=O)(=O)N1CCc2ccc(NC(=O)CC(F)(F)F)cc21, the Percent Effect was -1.98%.
For O=C(c1ccncc1)N1C[C@@H]2OCCN(CCN3CCCC3)[C@@H]2C1, the Percent Effect was -8.83%.
For Cc1ccc(C(=O)N2CC[C@@H]3[C@H]2CCC(=O)N3CCN(C)C)cn1, the Percent Effect was 15.8%.
COCC(=O)N1CC[C@H]2OCC[C@@]2(c2nc(C)no2)C1 gave a Percent Effect of -7.69%.
In the case of NCC1Cc2cc(Oc3cc(F)c(CN4CCCC4)c(F)c3)ccc2O1 (centres undefined), the Percent Effect is reported as 72.6%.
O=C(O)[C@@]12CN(c3cnccn3)C[C@@H]1CN(C1CCOCC1)C2 gave a Percent Effect of -12.3%.
Work on Cn1cc(CN2CC[C@@H]3O[C@H](C(=O)N4CCOCC4)C[C@@H]32)cn1 yielded a Percent Effect of -11.6%.
CN(C)C(=O)[C@@H]1C[C@@H]2CCN(Cc3ccncc3)C[C@@H]2O1 was tested, and the Percent Effect was 7.41%.
Work on Cc1ccccc1CN1C[C@@H](C(=O)N2CCCCO2)C[C@H]2OCC[C@H]21 yielded a Percent Effect of -6.2%.
CN(C)C(=O)CO[C@H]1CN(Cc2ccoc2)[C@@H]2COC[C@H]12 showed a Percent Effect of -6.93%.
Cc1ccc(CN2CC[C@@H]3[C@@H]2CCN3C(=O)Cc2cccs2)o1 showed a Percent Effect of 16.6%.
Work on CC(=O)N1[C@H](Cn2cncn2)C[C@@H]2CN(Cc3ccccn3)CC[C@@H]21 yielded a Percent Effect of -7.75%.
In the case of CNC(=O)[C@H]1C[C@@H]2CN(C(=O)Nc3ccccc3)C[C@H]1O2, the Percent Effect is reported as -3.31%.
Work on O=C(CCc1ccccc1)N1C[C@H]2CCN[C@H]2C1 yielded a Percent Effect of 0.746%.
In the case of COCCN1C[C@H]2CN(C(=O)NC(C)C)CCN2C1=O, the Percent Effect is reported as -7.02%.
In the case of O=C(NCC1CCOCC1)[C@H]1C[C@@H]2CCN(c3nncs3)C[C@@H]2O1, the Percent Effect is reported as -12.4%.
In the case of Cc1ncccc1NC(=O)[C@H]1C[C@@H]2CCN(Cc3ccsc3)C[C@H]2O1, the Percent Effect is reported as -3.15%.
CN(C[C@H]1CN2CC[C@H]1C[C@@H]2CNC(=O)c1ccco1)c1ccccc1 showed a Percent Effect of 3.33%.
For CN(C)c1nccc(N2CCO[C@H]3CN(Cc4ccsc4)C[C@H]32)n1, the Percent Effect was -1.49%.
CC(C)CN1C[C@H]2N(c3ncccn3)CCC[C@@]2(C(=O)NCC2CC2)C1 gave a Percent Effect of -20.2%.
In the case of O=C(c1cccnc1)N1C[C@@H]2OCCN(CCN3CCCC3)[C@@H]2C1, the Percent Effect is reported as 4.78%.
Cc1ccnn1CCC(=O)N1C[C@H]2CC[C@@H]1CN(CC(=O)N(C)C)C2 was tested, and the Percent Effect was 10.3%.
With COc1ncccc1C(=O)N1CC[C@H]2C[C@@H](c3ccncn3)O[C@@H]2C1 the Percent Effect was -7.36%.
COCCNC(=O)[C@H]1C[C@@H]2CCN(c3ccncn3)C[C@H]2O1 gave a Percent Effect of -14.9%.
Molecule CC(C)NC(=O)N1CCC2(CC1)CC[C@@]1(C(=O)N(C)C)CN(C)C[C@@H]21 has a Percent Effect of -5.9%.
COCC(=O)N1C[C@H](N(C)Cc2cncnc2)[C@H]2OCCC[C@H]21 showed a Percent Effect of 3.58%.
CCN(Cc1nc2c(cnn2C)c(=O)[nH]1)Cc1cccs1 was tested, and the Percent Effect was 61.1%.
Cc1ncsc1CN1CC[C@H]2OCC[C@@]2(C(=O)NCC2CC2)C1 was tested, and the Percent Effect was 8.1%.
Molecule Cc1ccc2[nH]c(CO[C@H]3CN(C(=O)C4CC4)C[C@H]3F)nc2c1 has a Percent Effect of -1.53%.
In the case of Cc1ccc([C@]2(O)CC[C@H]3CN(Cc4ccncc4)C[C@H]32)nc1, the Percent Effect is reported as 23.9%.
C[C@H]1C[C@H]2CN(C(=O)CCOc3ccccc3)CC[C@H]2O1 was tested, and the Percent Effect was 5.83%.
In the case of CC(C)CN1C(=O)CC[C@H]2CN(Cc3ncc[nH]3)CC[C@H]21, the Percent Effect is reported as -3.16%.
With Cc1noc(C)c1CN1C[C@H](OCC(=O)N(C)C)[C@H]2OCCC[C@H]21 the Percent Effect was -8.82%.
In the case of O=C(c1ccoc1)N1CC[C@@H]2O[C@@H](COCCN3CCCC3)CC[C@@H]21, the Percent Effect is reported as 8.08%.
Work on CO[C@H]1CN(Cc2ccc(C)o2)[C@@H]2CCCO[C@H]12 yielded a Percent Effect of -4%.
CNCCN1C(=O)CC[C@H]2CN(c3cnc4ccccc4n3)CC[C@H]21 was tested, and the Percent Effect was -92.8%.
Molecule COCCNC(=O)[C@H]1C[C@@H]2CCN(c3ncccn3)C[C@H]2O1 has a Percent Effect of -14.4%.
In the case of Cc1nnc(N2C[C@@H](Oc3ccccn3)[C@H]3OCCC[C@H]32)s1, the Percent Effect is reported as 9.54%.
COC[C@]12COC[C@H]1CN(Cc1ccc3ccccc3n1)C2 was tested, and the Percent Effect was 8.31%.
For CCc1cnc(N2C[C@H]3C[C@H](C(=O)N4CCOCC4)[C@@H](C2)O3)nc1, the Percent Effect was 7.75%.
Work on Cn1cc(CN2CC[C@@H]3[C@@H](CCC(=O)N3CCc3ccccc3)C2)cn1 yielded a Percent Effect of -11.2%.
For Cn1cccc1C(=O)N1CC[C@H]2[C@H](CO[C@H]2CNS(C)(=O)=O)C1, the Percent Effect was 5.31%.
Cc1ccc2[nH]c(CO[C@H]3CN(c4ccc(C#N)cn4)C[C@H]3F)nc2c1 gave a Percent Effect of 78.4%.
In the case of Cc1cnc(CNC(=O)[C@@H]2CC[C@@H]3[C@@H](CCN3Cc3ccco3)O2)cn1, the Percent Effect is reported as -0.464%.
In the case of Fc1cnc(N2CCO[C@H]3CN(CC4CCOC4)C[C@H]32)nc1 (some centres undefined), the Percent Effect is reported as -12.3%.
Cn1ccnc1C(=O)NC[C@H]1OC[C@@H]2CCN(S(C)(=O)=O)C[C@@H]21 gave a Percent Effect of 12.7%.
With O=C(NCCc1cccs1)[C@]12COC[C@H]1CN(Cc1ccccn1)C2 the Percent Effect was 21.1%.
For CN(C)S(=O)(=O)N1C[C@H]2CCC[C@@]2(COCC2CC2)C1, the Percent Effect was 0.536%.
CN(C)S(=O)(=O)N1C[C@@H]2CC[C@H](C1)N(Cc1ccc3c(c1)OCCO3)C2 showed a Percent Effect of -5.61%.
